Where a name gives a salt, the structure may show the parent alone.

The subject of the test is HL-1. Description: relative cell viability (CellTiter-Glo) vs DMSO control (% of DMSO control); higher = more viable cells. The settings on record: oxygen condition: hypoxia 48 h (1% O2) + reoxygenation 24 h; 1000 nM. The gist of the method:
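Cell viability was determined from CellTiter-Glo luminescence, expressed relative to vehicle-treated control cells. The cells were HL-1 mouse atrial cardiomyocytes, plated at 1000 cells per well in 384-well plates with compounds at 40, 200, 1000 or 5000 nM in 0.01% DMSO. One day after plating, they underwent 48 h of hypoxia (1% O2) in a hypoxic workstation followed by 24 h of reoxygenation in a normal incubator, or were kept in normoxia for an equal time.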
As to `CN(C)CCOC(C)(c1ccccc1)c1ccccn1` (centres undefined) [Doxylamine Succinate], the relative cell viability was 105.
As to `CC(C[N+](C)(C)C)OC(N)=O` (centres undefined) [Bethanechol chloride], the relative cell viability came to 107.
With `CC(C)NC[C@H](O)COc1ccc(CCOCC2CC2)cc1` [Levobetaxolol HCl], the relative cell viability came out at 107.
With `CNC[C@H](O)c1cccc(O)c1` [Phenylephrine HCl] the figure was 102; with `CC1(C)O[C@@H]2[C@@H](CO[C@@]3(COS(N)(=O)=O)OC(C)(C)O[C@@H]23)O1` [Topiramate], 108.
Then `O=C1c2cccc3c2[C@H](CCC3)CN1[C@@H]1CN2CCC1CC2` [Palonosetron HCl], with 112.
With `NS(=O)(=O)c1cc2c(cc1Cl)N=CNS2(=O)=O` [Chlorothiazide] the figure was 113; with `Nc1ncn([C@@H]2O[C@H](CO)[C@@H](O)[C@H]2O)c(=O)n1` [Azacitidine], 102; with `O=C(O)Cc1cc(I)c(Oc2ccc(O)c(I)c2)c(I)c1` [Tiratricol], 104.
On to `Cc1onc(-c2ccccc2)c1C(=O)N[C@@H]1C(=O)N2[C@@H]1SC(C)(C)[C@@H]2C(=O)O` [Oxacillin sodium monohydrate], for which the relative cell viability is 96.5.
Consider `N[C@@H](Cc1cc(I)c(Oc2cc(I)c(O)c(I)c2)c(I)c1)C(=O)O` [L-Thyroxine], for which the relative cell viability was determined as 99.6.
For the compound `COc1ccc(Cl)cc1C(=O)NCCc1ccc(S(=O)(=O)NC(=O)NC2CCCCC2)cc1` [Glyburide], the relative cell viability stood at 103.
With `COC(=O)C1=C(C)NC(C)=C(C(=O)OC(C)C)C1c1cccc2nonc12` (centres undefined) [Isradipine] the figure was 106; with `CN(C)CCN(Cc1ccccc1)c1ccccn1` [Tripelennamine HCl], 88.
Then `CN1CCCCC1CCN1c2ccccc2Sc2ccc([S+](C)[O-])cc21` (centres undefined) [Mesoridazine Besylate], with 105; and `N[C@@H](Cc1ccc(O)c(O)c1)C(=O)O` [Levodopa], with 107; and `CNCC[C@H](Oc1cccc2ccccc12)c1cccs1` [Duloxetine HCl], with 99.8.
Take `CCCNC(C)C(=O)Nc1c(C)csc1C(=O)OC` (centres undefined) [Articaine HCl]: the relative cell viability worked out at 57.4.
With `CCOc1nc2cccc(C(=O)O)c2n1Cc1ccc(-c2ccccc2-c2nnn[nH]2)cc1` [Candesartan], the relative cell viability came to 110.
Then `COc1ccc(-c2nc3cc(C4=NNC(=O)CC4C)ccc3[nH]2)cc1` (centres undefined) [Pimobendan], with 99.1.
Regarding `CCCN[C@H]1CCc2nc(N)sc2C1` [Pramipexole dihydrochloride monohydrate], the relative cell viability was 99.8.
With `CCN(CC)C(=S)SSC(=S)N(CC)CC` [Disulfiram] the figure was 4.82; with `CN[C@H](CC(C)C)C(=O)N[C@H]1C(=O)N[C@@H](CC(N)=O)C(=O)N[C@H]2C(=O)N[C@H]3C(=O)N[C@H](C(=O)N[C@H](C(=O)O)c4cc(O)cc(O)c4-c4cc3ccc4O)[C@H](O)c3ccc(c(Cl)c3)Oc3cc2cc(c3O[C@@H]2O[C@H](CO)[C@@H](O)[C@H](O)[C@H]2O[C@H]2C[C@](C)(N)[C@H](O)[C@H](C)O2)Oc2ccc(cc2Cl)[C@H]1O` [Vancomycin HCl], 105.
For the compound `COC(=O)[C@H](c1ccccc1Cl)N1CCc2sccc2C1` [Clopidogrel], the relative cell viability was found to be 106.
In the case of `CN(CCOc1ccc(NS(C)(=O)=O)cc1)CCc1ccc(NS(C)(=O)=O)cc1` [Dofetilide], the relative cell viability worked out at 99.2.
As to `COC(=O)N[C@H](C(=O)N[C@@H](Cc1ccccc1)[C@@H](O)CN(Cc1ccc(-c2ccccn2)cc1)NC(=O)[C@@H](NC(=O)OC)C(C)(C)C)C(C)(C)C` [Atazanavir sulfate], the relative cell viability came out at 105.
As to `CN(C)CCc1c[nH]c2ccc(Cn3cncn3)cc12` [Rizatriptan Benzoate], the relative cell viability amounted to 110.
Regarding `CC=CC1=C(C(=O)O)N2C(=O)[C@@H](NC(=O)[C@H](N)c3ccc(O)cc3)[C@H]2SC1` [Cefprozil hydrate], the relative cell viability was 105.
With `NC(=O)CC[C@H](N)C(=O)O` [L-Glutamine], the relative cell viability worked out at 103.
With `CCOC(=O)[C@H](CCc1ccccc1)N[C@@H](C)C(=O)N1[C@H](C(=O)O)C[C@@H]2CCC[C@@H]21` [Ramipril], the relative cell viability is 113.
Then `CN(C)CCCN1c2ccccc2Sc2ccc(C(F)(F)F)cc21` [Triflupromazine HCl], with 102; and `OC(CCN1CCCCC1)(c1ccccc1)C1CC2C=CC1C2` (centres undefined) [Biperiden HCl], with 93.9.
As for `CC(=O)Oc1ccccc1C(=O)O` [Aspirin], the relative cell viability was 90.7.
Take `COc1ccccc1OCC(O)COC(N)=O` (centres undefined) [Methocarbamol]: the relative cell viability was 108.

For the origin of these results see the supplement of paper PMC8371130.
